The results in this text go back to PubChem BioAssay (NCI).

What all share (test): NCI-60 one-dose screen, 48 h (100 = growth as untreated, 0 = no growth, -100 = all killed)
Holding throughout (details): 10 µM

Test [1] deals with DU-145 prostate.
Test [2] deals with K-562 leukemia.
Test [3] concerns MALME-3M melanoma.
Test [4] concerns MDA-MB-231 breast.
Test [5] deals with RXF 393 renal.
Test [6] deals with SF-268 CNS.
Test [7] relates to SF-295 CNS.
Test [8] deals with SF-539 CNS.
In test [9] the test system is UACC-257 melanoma.
Test [10] deals with M14 melanoma.

Each structure is given as a SMILES string. The panel holds about 83,000 compounds, 20% with a hit somewhere; the sample as a whole holds those more often.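 For each line, cells grew in 96-well plates with the test compound present at a single concentration for 48 hours.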 Unmarked numbers belong to inactive results. Activity calls are given as the source filed them. How the source made its calls: active means growth percent below 10; inactive means the rest.

Consider `CCCCCC(=O)N1c2ccccc2NC2=C(C(=O)CC(c3ccc(OC)c(OC)c3)C2)C1c1ccc(C(F)(F)F)cc1` (stereo not given), for which the growth was 85% in [1]; 28.4% in [2]; 84.3% in test [3]; 69% in [4]; 1.04% (active) in test [5]; 57.3% in test [6]. Further, the growth in test [7] was 36.1%; in test [8], 80.7%; in test [9], 41.8%; in test [10], 58.3%.

Regarding `Cc1ccc(-c2cc(-c3cccc(Nc4ccnc5cc(Cl)ccc45)c3)nc3nc(N)[nH]c(=O)c23)cc1`, the growth in [1] was 105%; in test [2] it was 28.1%; in test [3], 108%; in [4], 103%; in [5], 90.9%; in test [6], 91.2%. Also, the growth in test [7] is 102%; in test [8], 97.5%; in test [9], 102%; in [10], 106%.

With `COc1cccc2c1O/C(=C\c1ncc([N+](=O)[O-])n1C)C2=O`, the growth in [1] was -11.9% (active); in test [2], 0.449% (active); in test [3], -53% (active); in test [4] it was -19.6% (active); in [5], -66.2% (active); in test [6], -31.3% (active). Also, the growth in test [7] is -10.4% (active); in test [8], -53% (active); in test [9], -50.5% (active); in test [10], -61.8% (active).

`O=C(Cn1ccc(=O)[nH]c1=O)c1ccc([N+](=O)[O-])o1`: the growth in test [1] was 92.3%; in test [2], 83.6%; in [3], 57.8%; in test [4] it was 111%; in [5] it was 118%; in test [6], 105%. Moreover, the growth is 92.7% in [7], 106% in [8], 81.5% in test [9] and 91.4% in test [10].

For `O=NN(CC(=O)N/N=C/C=C\c1ccccc1)CC(=O)N/N=C/C=C/c1ccccc1`, the growth is 109% in test [1]; 96.9% in test [2]; 90.6% in test [3]; 89.2% in test [4]; 71.3% in test [5]; 88% in [6]. The growth in test [7] was 106%; in [8], 92.3%; in test [9], 98.8%; in test [10], 97.5%.

Consider `CCN(Cc1ccccc1)C1CCN(Cc2cc(Br)ccc2O)CC1`, for which the growth in test [1] is 67.4%; in test [2], 11.6%; in test [3] it was 42.7%; in test [4], 26.3%; in [5] it was 48.7%; in test [6], 65.9%. Moreover, the growth is 63.8% in [7], 74.8% in [8], 46.1% in test [9] and 46.6% in test [10].

Turning to `CN(C)Cc1cccs1`, the growth was 111% in test [1]; 109% in test [2]; 96.7% in test [3]; 90.4% in test [4]; 99.3% in test [5]; 95.2% in test [6]. The growth is 100% in test [7], 96.1% in [8], 96.9% in test [9] and 94.8% in test [10].

Regarding `CC(C)/C=N/NC(N)=S`, the growth in test [1] was 95.3%; in test [2], 47.3%; in [3] it was 80.3%; in test [4], 86.2%; in [5] it was 106%; in [6], 99.9%. Besides, the growth in test [7] is 90.5%; in test [8] it was 102%; in [9], 40.5%; in test [10], 84.4%.

For `C=CCOc1ccc2c(c1)CC=C1[C@@H]2CC[C@]2(C)C(=O)/C(=N/O)C[C@@H]12`, the growth in [1] was 91.7%; in test [2], 8.09% (active); in test [3] it was 96.2%; in test [4], 90.2%; in test [5], 53.7%; in [6], 76.3%. The growth was 64.3% in test [7], 46.1% in [8], 117% in [9] and 79.4% in [10].

For `N#CCC1CCCC1`, the growth was 127% in test [1]; 106% in [2]; 114% in test [3]; 104% in test [4]; 107% in [5]; 114% in test [6]. Moreover, the growth in test [7] was 90.6%; in [8] it was 111%; in test [9], 100%; in test [10] it was 105%.

As to `Cc1cc2cc3c(=O)[nH]c(=O)cc-3n(CC(O)C(O)C(O)CO)c2cc1C` (stereo not given), the growth was 95.5% in test [1]; 108% in test [2]; 104% in test [3]; 109% in test [4]; 115% in test [5]; 108% in [6]. Besides, the growth in test [7] is 97.6%; in [8], 107%; in test [9] it was 110%; in [10], 107%.

`COc1ccc(-c2nc(-c3ccccc3)c(-c3ccccc3)[nH]2)cc1OC1CCCC1`: the growth in test [1] is 86.4%; in [2], 31.6%; in test [3], 103%; in [4] it was 18.7%; in [5], 13.7%; in test [6], 73.7%. For the same compound, the growth in test [7] is 52.9%; in test [8], 63.3%; in [9], 79.9%; in test [10], 56.1%.

Regarding `CC1=CSC2=NC(c3ccc(Cl)c(Cl)c3)=CC(c3ccc(Cl)cc3)N12` (stereo not given), the growth in test [1] is 20.5%; in [2], 17%; in [3], -22.7% (active); in test [4], -44% (active); in [5], -47.7% (active); in test [6] it was 14.7%. The growth in test [7] was 99.6%; in [8] it was -46.7% (active); in [9], 18.7%; in test [10] it was 0.183% (active).

As to `CCOC(=O)C1=C(Nc2ccc(OC)cc2)C(N)=NC1=N`, the growth in test [1] was 44.1%; in test [2] it was 19%; in test [3], 31.9%; in test [4], 67.5%; in test [5], 46.7%; in test [6], 60%. Further, the growth was 54.8% in test [7], 25% in [8], 44.9% in test [9] and 27.3% in test [10].
